hERG WT inh = blocks the wildtype human KCNH2 potassium channel; activity change, % at 1.84 µM; Q12809; actives 0.37% (n = 340,000); U2OS, BacMam KCNH2, thallium flux FluxOr; active compounds read low; AID 720551;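 active = maximum activity change below -70%; inconclusive = maximum activity change between -70% and -50%; inactive = maximum activity change above -50%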
Target sequence (Q12809 whole entry, looked up): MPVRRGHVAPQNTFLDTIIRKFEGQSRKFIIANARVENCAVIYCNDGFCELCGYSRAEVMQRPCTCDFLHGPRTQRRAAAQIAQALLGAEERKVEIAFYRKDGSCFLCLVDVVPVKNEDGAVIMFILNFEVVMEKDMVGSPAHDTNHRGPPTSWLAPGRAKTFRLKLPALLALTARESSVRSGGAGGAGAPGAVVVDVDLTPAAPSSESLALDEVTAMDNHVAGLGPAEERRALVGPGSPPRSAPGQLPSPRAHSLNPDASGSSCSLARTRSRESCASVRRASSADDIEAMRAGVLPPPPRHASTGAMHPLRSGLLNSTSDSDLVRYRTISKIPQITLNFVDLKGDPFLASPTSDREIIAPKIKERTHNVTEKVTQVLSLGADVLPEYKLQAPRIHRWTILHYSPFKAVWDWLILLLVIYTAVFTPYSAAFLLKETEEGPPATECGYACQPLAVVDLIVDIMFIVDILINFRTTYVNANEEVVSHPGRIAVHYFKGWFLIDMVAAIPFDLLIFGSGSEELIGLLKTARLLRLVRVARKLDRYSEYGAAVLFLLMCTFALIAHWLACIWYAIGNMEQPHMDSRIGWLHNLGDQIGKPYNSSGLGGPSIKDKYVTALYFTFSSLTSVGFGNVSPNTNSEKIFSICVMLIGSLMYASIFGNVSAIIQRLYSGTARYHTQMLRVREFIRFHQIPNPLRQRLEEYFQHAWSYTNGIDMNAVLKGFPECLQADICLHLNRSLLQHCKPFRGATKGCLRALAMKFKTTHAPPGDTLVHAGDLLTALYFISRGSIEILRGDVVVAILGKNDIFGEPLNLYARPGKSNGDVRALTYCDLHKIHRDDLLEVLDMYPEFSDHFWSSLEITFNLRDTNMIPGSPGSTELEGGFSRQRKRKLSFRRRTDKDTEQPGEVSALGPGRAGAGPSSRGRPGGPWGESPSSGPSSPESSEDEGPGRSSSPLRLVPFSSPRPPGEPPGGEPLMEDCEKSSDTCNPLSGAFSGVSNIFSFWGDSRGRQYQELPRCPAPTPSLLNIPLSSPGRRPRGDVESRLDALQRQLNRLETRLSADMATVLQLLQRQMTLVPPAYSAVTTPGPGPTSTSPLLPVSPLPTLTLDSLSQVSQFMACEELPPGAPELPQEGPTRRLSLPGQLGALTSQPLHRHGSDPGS
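U2OS cells were transduced with wild-type KCNH2 virus (2.03 x 10^8 / mL) for 4 h at room temperature, then cultured overnight at 37 C. Thallium flux was read with FluxOr dye. Rate constants were normalized to DMSO controls.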
KCNH2 3.1 block = inhibitors of human KCNH2 3.1 potassium channel isoform. U2OS KCNH2 3.1, thallium flux FluxOr; active compounds read low. activity change, % (tested at about 1.8 µM). actives 0.95% (n = 340,000). AID 720553;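 active = maximum activity change below -70%; inconclusive = maximum activity change from -70% to -50%; inactive = maximum activity change above -50%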;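 also: thallium influx rate constant from kinetic fluorescence after stimulation buffer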
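Thallium flux read-out: FluxOr dye with Red40 quencher in HBSS/HEPES, 45 min at RT. Rate constants from kinetic reads were normalized to positive and negative DMSO controls. Cells: U2OS virally expressing the 3.1 isoform.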
ClpP mod = qHTS Assay for Activators of ClpP. ATP-dependent Clp protease proteolytic subunit (Bacillus subtilis (strain 168)), P80244. purified B. subtilis ClpP, FRET peptide cleavage, 20 min. Potency, µM (top dose mostly 57.5 µM). actives 1.9% (n = 340,000); active = well fitted falling curve with a large enough effect; inconclusive = small, poorly fitted or top-dose-only effect; inactive = no such curve, though single readings can be large or run the other way; also: the source files actives as falling curves though it sought activators and does not explain the sign; nearly all actives have a fitted effect of over 65% in size
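Purified B. subtilis ClpP, 10 microg/mL final in Tris/HCl pH8 with KCl, BSA, glycerol and Tween-20, cleaved an Abz/nitrotyrosine-quenched decapeptide. Fluorescence (ex 320, em 430) was read at 0 and 20 min at room temperature. Delta was normalized to 5.8 microM ADEP and DMSO/no-enzyme controls.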
LDHA block = inhibitors of human lactate dehydrogenase A. actives 0.15% (n = 480,000). P00338. purified LDHA, NADH/diaphorase-resazurin fluorescence; active compounds read low. activity change, % (values are at about 110 or 230 µM); in the data active = activity change below about -30%; inconclusive = mostly about -25% to -30%
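Human LDH5 at 2 nM final in Tris HCl pH 7.4 with 0.06 mM NADH and 0.2 mM pyruvate, reacted 5 minutes at room temperature. Remaining NADH coupled via diaphorase/resazurin; resorufin fluorescence read at 0 and 20 minutes, normalized to enzyme-free and DMSO wells.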
ALOX12 inh = blocks human arachidonate 12S-lipoxygenase | purified 12hLO, xylenol orange hydroperoxide absorbance | Potency, µM (top dose mostly 108 µM), hits mostly inhibitors | actives 1.1% (n = 580,000); active = well fitted inhibition curve with a large enough effect; inconclusive = small, poorly fitted or top-dose-only effect, or another doubt; inactive = no such curve, though single readings can be large or run the other way
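Purified human 12hLO (150 nM final) in 25 mM Hepes, 0.01% Triton X-100, pH 7.0 was preincubated 15 min at room temperature with compound. Then 40 uM arachidonic acid was added, 30 min. Hydroperoxide was read by Fe-XO absorbance ratio 573/405 nm.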
BCR signal inh = blocks chronic active B-cell receptor signaling; ABC-DLBCL IkBa-CBG/CBR reporter, luminescence ratio, 4 h; Potency, µM (doses to about 46.1 µM), usual class: inhibitors; actives 0.05% (n = 340,000); active = well fitted inhibition curve with a large enough effect in the signal ratio, with a control signal flat, not every such curve was filed as active; inconclusive = small, poorly fitted or top-dose-only effect, or effect the other way, or a change in a side signal; the % refers to the signal ratio
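Cell line TMD8 (human ABC DLBCL), stably expressing tet-inducible CBG68-IkBa fusion and CBR; IMDM/0.5% FBS; cpd up to 46 uM; dox induction, 4 h, 37C/5% CO2; dual luminescence; green/red ratio; MG132 control.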
Hits are given with their value; i = inactive; ? = inconclusive; nt = no result given. This is a sample that favours compounds with a hit; in the whole collection about 3% have one here.

SMILES	hERG WT inh	KCNH2 3.1 block	ClpP mod	LDHA block	ALOX12 inh	BCR signal inh
O=C(O)CCS(=O)(=O)c1nc(-c2cccs2)cc(C(F)(F)F)n1	i	i	14µM	i	i	i
c1ccc(-c2cc(N3CCOCC3)nc3ccccc23)cc1	i	i	28µM	i	?	nt
CC1CC(C)CN(CC(=O)Nc2ccc3c(c2)OCCO3)C1 (stereo not drawn)	-113	-139	i	i	?	i
COc1cccc(C#Cc2c(CO)[nH]c3ccccc23)c1	i	i	i	i	50µM	i
Cc1ccc(CN(C(=S)NCC(=O)O)C2CCCCC2)cc1	nt	nt	nt	i	?	nt
CCn1c(SCC(=O)c2c[nH]c3ccccc23)nc2cc(S(=O)(=O)N3CCOCC3)ccc21	i	i	28.2µM	i	i	?
CCCCCCCCCc1conc1C(=O)/C=C/c1oc2c(c1C)CCC(C)C2 (stereo not drawn)	nt	nt	i	i	39.8µM	nt
CN(C)C(=O)C1CCC(C)(C(=O)O)C1(C)CI (stereo not drawn)	nt	nt	nt	i	40µM	nt
Nc1cc(=O)n(Cc2ccccc2)c(=O)n1-c1ccc(Cl)cc1	i	i	nt	i	i	i
CCCCOC(=O)CSCC(=O)N1N=C(c2cccs2)CC1c1ccc(F)cc1 (stereo not drawn)	i	i	14µM	i	i	i
CCCCN(C)C1=CC2=CC(=C(C#N)C#N)CCC2CC1 (stereo not drawn)	-87	-102	nt	i	i	i
CCCCNc1nc2c(c(=O)[nH]c(=O)n2C)n1Cc1ccccc1Cl	nt	nt	nt	i	i	nt
CC(=O)Nc1ccc(OCC(O)Cn2ccnc2)cc1 (stereo not drawn)	i	i	i	i	i	?
N#Cc1ccc(Oc2ccc(-c3cnc4ccccc4n3)cc2)cc1C#N	i	i	20µM	i	i	i
COc1ccc(C(=O)N2C[C@@H]3CCCN4CCC[C@@H]([C@H]34)[C@H]2CCCC(=O)NCc2ccccc2)cc1	nt	nt	nt	nt	i	nt
COc1ccccc1-c1nnc(SC2CCc3ccccc3NC2=O)s1 (stereo not drawn)	i	i	22.4µM	i	i	i
CC1=C[C@@H](CNC(=O)NCc2ccccc2)[C@H](C(C)C)C[C@H]1CC(=O)N1CCN(C)CC1	nt	nt	nt	nt	i	nt
Cc1cc(NC(=O)c2ccccc2NS(=O)(=O)c2c(C)c(C)cc(C)c2C)no1	i	i	28.2µM	i	i	i
C/C(=N\NC(N)=O)c1c(F)cccc1F	i	i	32µM	i	i	i
O=C(c1cccc2ccccc12)N1CCN(Cc2c[nH]c3ccccc23)CC1	nt	nt	nt	i	1µM	nt
O=C(CCN1C(=O)C2C3C=CC(C3)C2C1=O)NCc1cccnc1 (stereo not drawn)	i	nt	13µM	i	i	?
COC(=O)c1c(NC(=S)Nc2cc(OC)c(Cl)cc2OC)sc2c1CCCCC2	i	i	i	i	40µM	i
CCCc1nnc(NC(=O)c2cc(=O)c3cc(CC)ccc3o2)s1	nt	nt	nt	i	i	nt
O=C(Nc1cccc(S(=O)(=O)N2CCOCC2)c1)C1CCCC1	i	i	i	i	i	i
CCCCCCCc1ccc(-c2ccc(O)c(F)c2)nc1	nt	nt	nt	i	?	nt
SMILES	hERG WT inh	KCNH2 3.1 block	ClpP mod	LDHA block	ALOX12 inh	BCR signal inh
CC(C)C[C@H]1CNC(=S)N1CC1CCN(CCCC2CCCCC2)CC1	i	-72	i	i	i	nt
Cc1cc(C)cc(OCC(O)Cn2c(C)cc(=O)n3ncnc23)c1 (stereo not drawn)	nt	nt	nt	i	i	nt
COc1ccccc1/C=C/C(=O)NC(=S)N1CCN(C)CC1	i	i	i	i	i	i
Cc1ccc2cc(C#N)c(NCc3ccco3)nc2c1	i	i	25µM	i	?	?
Cc1ccc(N(C(C)C(=O)NCc2ccccc2)S(C)(=O)=O)cc1C (stereo not drawn)	nt	nt	nt	i	?	nt
COCCNC(=O)C[C@@H]1C[C@H]2O[C@H](CNCc3cnccc3C(F)(F)F)[C@@H](O)[C@H]2O1	nt	nt	nt	nt	i	nt
Cc1ccc(Nc2nc(-c3sc(C)nc3C)cs2)cc1	i	i	i	i	?	?
CCN(C(=O)C(C)S(=O)(=O)Cc1ccccc1Cl)c1ccccc1 (stereo not drawn)	nt	nt	nt	i	i	nt
COc1ccc(Oc2c(C)oc3c(CN4CCOCC4)c(O)ccc3c2=O)cc1	i	i	32µM	i	i	i
O=C(NCC1CC1)c1ccc(-n2ccnc2)c2ccoc12	nt	nt	i	i	10µM	nt
Cc1ccc2c(c1)SC(C(=O)O)C2 (stereo not drawn)	nt	nt	nt	i	i	nt
CCOc1cccc(CN2C[C@@H](CO)[C@H](c3nc(C)no3)C2)c1	nt	nt	nt	nt	i	nt
Cc1c(/C(O)=C2/C(=O)C(=O)N(CCN3CCOCC3)C2c2cccs2)cnn1-c1ccccc1 (stereo not drawn)	i	i	11.2µM	i	?	?
COc1ccc(CN(C)CC(=O)Nc2cc(OC)c([N+](=O)[O-])cc2C)c(OC)c1	i	-71	i	i	i	i
O=c1c2c3nc4ccccc4nc3n(CC3CCCO3)c2ncn1CCc1ccccc1 (stereo not drawn)	i	i	4.47µM	i	i	?
COc1ccc(CCN(C)CCCN2CC(c3ccccc3)CC2=O)cc1OC (stereo not drawn)	i	-88.2	i	i	?	i
Cc1cccc(-n2ccnc2SCC(=O)O)c1C	i	i	10µM	i	i	i
Cc1ccccc1OCCCOc1ccccc1/C=N/NC(=O)c1cccc(Cl)c1	nt	nt	nt	i	i	nt
COc1cc(C2NC(=S)NC(c3ccccc3)=C2C(C)=O)cc(Cl)c1OCC(=O)O (stereo not drawn)	i	i	i	i	?	i
CC1CCc2onc(C(=O)Nc3ccc(Cl)cc3)c2C1 (stereo not drawn)	nt	nt	i	i	i	nt
O=C(Nc1ccnn1C1CCN(C/C=C/c2ccccc2)CC1)c1ccccc1Cl	-107.4	-106.9	i	i	i	i
Cc1ccc(CNC(=O)c2ccc(NC(=O)N3CCSc4ncccc43)cc2)cc1	nt	nt	i	i	i	i
CC[N+]1(CC)CC2CCC(C)(C1)C2(C)C (stereo not drawn)	i	i	i	?	45µM	i
CCC(=O)NC(c1ccc(C)cc1)c1cc([N+](=O)[O-])c2cccnc2c1O (stereo not drawn)	i	i	i	i	11.2µM	i
O=C(N/N=C/c1ccncc1)c1cc2ccccc2o1	i	i	nt	i	i	?
COc1ccc(-c2nc(C3CC(=O)N(c4ccc(F)c(Cl)c4)C3)no2)cc1 (stereo not drawn)	nt	nt	nt	nt	i	nt
C=C(C)Cn1c(CCNC(=O)C(C)C)nc2ccccc21	i	i	i	i	i	?
O=C(Cn1ccc2cc(Cl)ccc21)NCc1ccccc1	nt	nt	nt	i	i	nt
C=C(C)COc1ccc2c(CC)cc(=O)oc2c1	nt	i	i	i	i	?

Compound activity as filed in PubChem.
